The values that follow come from PubChem BioAssay AID1063 (University of Pittsburgh Molecular Library Screening Center, 2008).

A word on the inhibition: it is the change of the read-out against control, counted positive when it falls.

About 18,000 (9%) of roughly 200,000 compounds were called active. What follows is part of a selection rich in actives, with near analogues and random picks from the rest. Values without a mark were called inactive. Rule as the data show it: active = inhibition above about 50%; inactive = the rest.

This test in a line: antileishmanial activity against promastigotes – primary screen (AID 1063).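 Also: promastigotes grown with compound for 44 hours at 28 °C.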 To be noted: Leishmania major promastigotes, resazurin fluorescence viability; at 10 µM; active compounds read high. Background: Resazurin is reduced to fluorescent resorufin, in cell work by metabolically active cells.
Take `CCN(CC)c1ccc2cc(C(=O)O)c(=O)oc2c1`: the inhibition is 22.2%.

On to `CCc1nnc(NS(=O)(=O)c2ccc(N=Cc3c(C)[nH]n(-c4ccc(C)cc4)c3=O)cc2)s1`, for which the inhibition was -3.52%.

In the case of `CCOC(=O)C/C(C)=N\Nc1ccc([N+](=O)[O-])cc1[N+](=O)[O-]`, the inhibition was 2.68%.

As for `O=Cc1ccc(OCc2cn3ccccc3n2)cc1`, the inhibition was -8.44%.

In the case of `O=C(/C=C\NCC(=O)c1ccccc1)c1ccccc1`, the inhibition is 2.41%.

Turning to `O=C(COC(=O)c1ccccn1)Nc1cccc2ccccc12`, the inhibition was -8.4%.

Consider `OC(COCCC12CC3CC(CC(C3)C1)C2)CN1CCCCC1` (stereo not given), for which the inhibition was 92.4% (active).

Consider `CCOc1ccc(C(=O)NC(=S)Nc2ccc(NC(=O)C(C)C)cc2)cc1[N+](=O)[O-]`, for which the inhibition is -7.33%.

With `O=C(COc1ccccc1Cl)Nc1ccc(C(=O)c2ccc(C(=O)O)cc2)cc1`, the inhibition is 0.1%.

`Cc1nc(-c2ccccc2)sc1C(=O)/C=C/c1ccccc1`: the inhibition is 48.9%.

For the compound `CSc1ncccc1C(=O)NC1CCCCCC1`, the inhibition is -1.57%.

As for `COc1ccc(N2CCN(CCCNC(=O)C3CCN(S(=O)(=O)N4CCOCC4)CC3)CC2)cc1`, the inhibition was -4.04%.

Take `Cc1ccc2c(c1)C1CN(C)CCC1N2C(=S)Nc1ccc(Cl)cc1Cl` (stereo not given): the inhibition is 31.9%.

Consider `CN1CCCN(C(=O)C2CCCCC2)CC1`, for which the inhibition is 0.8%.

`Cc1cc(C)c(NC(=O)c2oc3ccccc3c2COc2ccccc2)c(C)c1`: the inhibition is 62.7% (active).

Take `CC(=O)N(CN1C(=O)C2C3C=CC(C3)C2C1=O)c1cccc(Cl)c1` (stereo not given): the inhibition was -6.29%.

For `Cc1ccc(C)c(S(=O)(=O)N2CCN(CC(=O)Nc3ccc([N+](=O)[O-])cc3)CC2)c1`, the inhibition was 26.5%.

On to `COc1ccc(C2=NN(C(=O)CCC(=O)O)C(c3cccs3)C2)cc1OC` (stereo not given), for which the inhibition was -5.57%.

Regarding `COc1ccc(/C=C/C(=O)c2cc(Br)ccc(=O)c2O)cc1`, the inhibition is -3.91%.

For `CS(=O)(=O)c1sc2nc(-c3ccccc3)cc(-c3ccccc3)c2c1N`, the inhibition was 3.87%.

Take `COc1cccc(OC)c1C(=O)OCC(=O)/C(C#N)=C(\C)N`: the inhibition was -3.93%.

For the compound `CS(=O)(=O)c1ccc2nc(NC(=O)c3ccc(Cl)nc3)sc2c1`, the inhibition was 3.2%.

With `COc1cccc(NC(=O)CC(c2ccc(OC(C)C)cc2)c2ccccc2OC)c1` (stereo not given), the inhibition was -2.29%.

On to `C=CCn1c(COc2ccc(F)cc2)nnc1SCC(=O)Nc1cccc(S(N)(=O)=O)c1`, for which the inhibition is 1.1%.

Turning to `CCCCCNC(=O)c1cccnc1SCC(=O)Nc1ccccc1OC`, the inhibition was 54% (active).

Turning to `S=C(NCc1ccc2c(c1)OCO2)NCc1ccco1`, the inhibition is 8.29%.

Consider `COc1cccc(CN2CCNC(=O)C2CC(=O)N(C)CCc2ccccn2)c1` (stereo not given), for which the inhibition was 1.29%.

As for `Cc1ccc(-n2c(=O)c(C#N)cc3c(=O)n4ccccc4nc32)cc1C`, the inhibition was 2.63%.

With `COc1ccccc1NC(=S)NC(=O)C(C)C`, the inhibition is -0.07%.

Consider `COC(=O)c1cc(NC(=O)c2cccnc2)ccc1N1CCOCC1`, for which the inhibition was -4.83%.

On to `O=C(Nc1ccc2nc3n(c(=O)c2c1)CCCCC3)c1ccccc1Cl`, for which the inhibition was 0.22%.

Take `Cc1ccc(S(=O)(=O)Cc2cc(-c3ccc(Cl)cc3)no2)cc1`: the inhibition is -0.46%.

Regarding `COc1cc(SC)ccc1C(=O)NCCOc1ccccc1Cl`, the inhibition is 1.79%.

For `S=C(Cc1ccc(Cl)cc1)N1CCOCC1`, the inhibition is 1.84%.

Take `O=C(CCCCCn1c(=O)[nH]c2ccccc2c1=O)NCCc1c[nH]c2ccccc12`: the inhibition was 97.7% (active).

Turning to `COc1ccc(Cl)cc1NC(=O)CN(C)Cc1ccc(OC)c(OC)c1`, the inhibition is 1.17%.

For the compound `Cc1ccc(C(=O)O)cc1N1C(=O)CCCC1=O`, the inhibition was -2.53%.

For `CCOC(=O)Cn1nnnc1C`, the inhibition was -3.4%.

For `COCCCNC(=S)N1CCCC(c2nc3cc(C)c(C)cc3[nH]2)C1` (stereo not given), the inhibition is 0.93%.

For the compound `c1ccc2c(NC3C4CC5CC(C4)CC3C5)nc(N3CCOCC3)nc2c1` (stereo not given), the inhibition is 69.9% (active).

With `CC(=O)Nc1ccccc1OC(C)C(=O)N1CCC(C)CC1` (stereo not given), the inhibition is -5.19%.

Turning to `CC(NC(=O)c1cc(-c2ccccc2)on1)c1ccccc1` (stereo not given), the inhibition is -7.18%.

For the compound `CCOC(=O)C1=C(C)NC(C)=C(C(=O)OCC)C1c1ccccn1`, the inhibition was 8.25%.

As to `O=S(=O)(NCc1ccccc1)c1ccc(S(=O)(=O)N2CCCC2)cc1`, the inhibition was -7.35%.

For `COc1ccccc1N1CCN(C(=O)c2cn(-c3ccccc3)nc2-c2cccnc2)CC1`, the inhibition was 84.2% (active).

On to `c1ccc(CCn2nnnc2CN2CCN(C3CCCC3)CC2)cc1`, for which the inhibition is 85.5% (active).

`COC(=O)Cn1c(=NC(=O)c2cc(OC)c(OC)c(OC)c2)sc2cc(OC)ccc21`: the inhibition is 55.3% (active).

Turning to `CCOc1ccc(OCC)c(NC(=O)C2CCN(S(=O)(=O)c3c(C)noc3C)CC2)c1`, the inhibition is 26.8%.

As to `COCCCNC(=O)C1CCC(CNS(=O)(=O)c2ccc(OC)cc2)CC1` (stereo not given), the inhibition was -4.6%.

As for `Cc1nc(N2CCN(c3ccccn3)CC2)c2c(C)c(C(=O)Nc3ccc(F)cc3)sc2n1`, the inhibition is 43.6%.

`CCOC(=O)c1cnn(Cc2ccccc2Cl)c1N`: the inhibition was 0.00878%.

As for `Cc1cccc2c1N(CC(=O)OC(C)C)C(=O)C2=O`, the inhibition was -12.8%.

Turning to `NS(=O)(=O)c1ccc(NC(=O)COC(=O)c2ccco2)cc1`, the inhibition is 0.53%.

For the compound `Cc1ccc(CNC(=O)CC2Sc3ccccc3NC2=O)cc1` (stereo not given), the inhibition was -7.06%.

On to `Cc1ccc2c(c1)C(c1ccccc1)N(C(=O)c1ccc(S(=O)(=O)N3CCOCC3)cc1)CC(=O)N2` (stereo not given), for which the inhibition was 56.5% (active).

`CCOc1ccccc1C(=O)NCc1ccco1`: the inhibition is -8.32%.

For the compound `CCCNC(=S)N1CCC(NC(=O)C23CC4CC(CC(C4)C2)C3)CC1`, the inhibition was -3.43%.

In the case of `COc1ccc(-c2ccc(CCC(=O)O)n2NC(=O)c2ccc(C(C)(C)C)cc2)cc1`, the inhibition was -4.23%.

As for `C=CCn1c(N)c(S(=O)(=O)c2cccs2)c2nc3ccccc3nc21`, the inhibition was 4.67%.

As for `COC(=O)c1ccc(NC(=O)CSc2nnc(CNc3ccc(OC)cc3)n2C)cc1`, the inhibition is 9.68%.

In the case of `Cc1ccc(NC(=O)OCc2cncs2)cc1`, the inhibition was -5.83%.

With `O=C(NCc1cccnc1)c1cn(-c2ccccc2)nc1-c1cccs1`, the inhibition was 1.01%.

As to `NC(=O)C1CCN(C(=O)COc2cccc3cccnc23)CC1`, the inhibition is -6.58%.

Turning to `CS(=O)(=O)Nc1cccc(C2=NN(S(=O)(=O)c3ccccc3)C(c3cccs3)C2)c1` (stereo not given), the inhibition was 90.1% (active).

For `O=C(CSc1nnc(-c2c[nH]c3ccccc23)n1-c1ccc(F)cc1)NCc1ccco1`, the inhibition is 52.5% (active).

As to `COc1ccc(-c2nn(-c3ccccc3)cc2/C=N/Nc2ccccn2)cc1OC`, the inhibition was 27.8%.

`O=C(O)CSc1nnc(-c2ccc3c(c2)OCO3)n1-c1ccccc1`: the inhibition was -2.94%.

As to `Cc1cc(C)nc(NNC2=CC(=O)CC(C)(C)C2)n1`, the inhibition is -7.56%.

Turning to `Cn1c(=O)c2c(nc(N/N=C/c3cccs3)n2Cc2ccc(Br)cc2)n(C)c1=O`, the inhibition is 60.3% (active).

For the compound `Cc1ccc(NC(=S)N/N=C2/CCCc3c(C)cc(C)cc32)cc1`, the inhibition is -7.12%.

On to `Cc1cc(C)nc(SCC(=O)N(C)C)n1`, for which the inhibition was -4.86%.

For `Cc1sc(NC(=S)NC(=O)c2cccs2)nc1-c1ccc(CC(C)C)cc1`, the inhibition is -14.6%.

For `O=C(/C=C/c1ccc(F)cc1)NC(=S)NNC(=O)c1cccnc1`, the inhibition was 53.4% (active).

Consider `CN(C)c1ccc(C2Nc3ccccc3C(=O)N2NS(=O)(=O)c2ccccc2)cc1` (stereo not given), for which the inhibition was 3.72%.

As to `CCOC(=O)c1[nH]cnc1C(=O)Nc1ccccc1C`, the inhibition was 4.69%.

With `COc1cc2c(C(=O)N3CCN(C)CC3)c(CSc3ccccc3)n(C)c2cc1Br`, the inhibition was 50.6% (active).

In the case of `CC1Cc2ccccc2N1C1=CC(=O)CC(C)(C)C1` (stereo not given), the inhibition is 7.71%.

For `Cc1ccc(NC(=O)NC2CCCCC2)cc1S(=O)(=O)N1CCOCC1`, the inhibition was 27.4%.

As to `O=C(CSc1cccc[n+]1[O-])NCCCc1ccccc1`, the inhibition is 1.17%.

With `Cc1ccc(NC(=O)OCCNC(=O)c2ccncc2)cc1`, the inhibition is 0.55%.

For `Cc1ccc(C(=O)N/C(=C/c2cccs2)C(=O)NCC2CCCO2)cc1` (stereo not given), the inhibition is -3.66%.

As for `Cc1ccc(CCCOC(=O)C[N+]2(C)CCCCC2)cc1`, the inhibition was -3.49%.

Take `O=C(N/N=C/c1ccc([N+](=O)[O-])cc1)c1c[nH]c2ccccc12`: the inhibition is 2.8%.

Regarding `CCn1c(=O)cc(OCC(=O)NCCCN2CCN(c3cccc(Cl)c3)CC2)c2ccccc21`, the inhibition was 23.9%.

With `O=C(Nc1cccc(F)c1)N1C2CCC1CC(O)(c1cccnc1)C2` (stereo not given), the inhibition is 4.96%.

On to `CN(C)Cc1ccccc1C1(O)c2ccccc2CSc2ccccc21` (stereo not given), for which the inhibition was 77.4% (active).

As for `Cc1ccc(C(NC(=O)N2CCCC2)C(Cl)(Cl)Cl)cc1F` (stereo not given), the inhibition was -2.3%.

Take `CC(CC(=O)N1CCN(c2ccccc2)CC1)c1ccccc1` (stereo not given): the inhibition was -5.82%.

As to `COc1ccc(C2(CNC(=O)Cc3ccc(OC)c(OC)c3)CCCC2)cc1`, the inhibition was 0.15%.

Take `COc1cc(/C=N/NC(=O)c2ccccc2)ccc1OS(=O)(=O)c1ccccc1`: the inhibition was 1.2%.

On to `Cc1ccc(-c2cn3cc(C)ccc3n2)cc1`, for which the inhibition is 87.7% (active).

For the compound `COc1ccc(-n2c(C)cc(C(=O)CN3C(=O)NC4(CCc5ccccc54)C3=O)c2C)cc1` (stereo not given), the inhibition was 98.6% (active).

With `CN(Cc1ccccc1)c1nc2c(c(=O)[nH]c(=O)n2C)n1CCSc1nc2ccccc2[nH]1`, the inhibition was 95% (active).

Turning to `CCN(CC)S(=O)(=O)c1ccc(N(C)CCc2ccc(OC)c(OC)c2)nc1`, the inhibition was 20.7%.

On to `O=S(=O)(Nc1ccc2cn[nH]c2c1)c1ccccc1`, for which the inhibition is 6.15%.
